Reference: PubChem BioAssay (NCI)
The panel holds about 83,000 compounds, 20% with a hit somewhere; the sample as a whole holds those more often.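 The endpoint reported here, percent growth, reads 100 for growth as untreated, 0 for no net growth and -100 for all cells dead.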 Values without a mark were called inactive. Active and inactive are the calls of the source. How the source made its calls: active means growth percent below 10; inactive means the rest.

How the values were obtained:
Test in all cases: NCI-60 one-dose screen, 48 h (100 = growth as untreated, 0 = no growth, -100 = all killed)
Conditions in all cases: 10 µM unless noted
[1] = tested on: NCI-H23 lung
[2] = tested on: NCI-H226 lung
[3] = tested on: HOP-62 NSCLC
[4] = tested on: NCI-H460 lung
[5] = tested on: HOP-92 NSCLC
[6] = tested on: NCI-H522 lung
[7] = tested on: 786-0 renal
[8] = tested on: COLO 205 colon
[9] = tested on: DU-145 prostate
[10] = tested on: K-562 leukemia
[11] = tested on: MALME-3M melanoma
[12] = tested on: MDA-MB-231 breast
[13] = tested on: RXF 393 renal
[14] = tested on: SF-268 CNS
[15] = tested on: SF-295 CNS
[16] = tested on: SF-539 CNS
[17] = tested on: UACC-257 melanoma
[18] = tested on: M14 melanoma
[19] = tested on: A549/ATCC NSCLC
[20] = tested on: NCI-H322M lung

Structure (SMILES) | growth [1] | growth [2] | growth [3] | growth [4] | growth [5] | growth [6] | growth [7] | growth [8] | growth [9] | growth [10] | growth [11] | growth [12] | growth [13] | growth [14] | growth [15] | growth [16] | growth [17] | growth [18] | growth [19] | growth [20] [%]
Cc1cc2oc(=O)cc(CP(=O)(O)O)c2cc1O | 100% | 102% | 97.3% | 103% | 100% | 93.9% | 105% | 104% | 103% | 107% | 85.8% | 97.4% | 103% | 96.6% | 100% | 96.8% | 94.5% | 103% | – | –
CCOC(=O)/C=C/c1c(C)[nH]c(=O)[nH]c1=O | 81.2% | 98.6% | 93.7% | 51.7% | 114% | 59.6% | 114% | – | 21% | 101% | 172% | 93.1% | 89.3% | 96% | 76.5% | 98.9% | 109% | 97.5% | 97.2% | –
COc1cc(C(=O)c2c(-c3ccccc3)oc3c(OC)cccc23)cc(OC)c1O | 34% | -0.617% (active) | 31.8% | 3.99% (active) | 34.9% | 13.1% | 33.4% | 7.65% (active) | 23% | 13.4% | 47.4% | 17% | -6.63% (active) | 46.5% | 2.85% (active) | -13.2% (active) | 71.4% | 16.3% | 20.2% | –
CC[C@@H](c1ccc2cc(OC)ccc2c1)C(C)(C)C(=O)F | 93.4% | 103% | 90.8% | 106% | 95.1% | 104% | 109% | 90.2% | 104% | 104% | 97.1% | 106% | 98.6% | 113% | 98.7% | 103% | -0.544% (active) | 99.2% | – | 124
O=C(Nc1ccc(F)cc1)Nc1ccccc1CNc1nc(Nc2ccc(OCCN3CCCC3)cc2)ncc1Cl | 60.8% | 99.1% | 51.3% | 9.85% (active) | 52.2% | 37% | -16.3% (active) | 0.109% (active) | 47% | 2.99% (active) | -29.3% (active) | -30.9% (active) | -50% (active) | 56.5% | 82.3% | -74.7% (active) | 5.96% (active) | -39.2% (active) | 38.2% | –
COc1cc(/C=C2\CN(S(=O)(=O)c3ccc(C)cc3)C/C(=C\c3cc(CN4CCCCC4)c(O)c(OC)c3)C2=O)cc(CN2CCCCC2)c1O | -64% (active) | -52.5% (active) | -81.7% (active) | -72.5% (active) | -75.3% (active) | -58% (active) | -65.4% (active) | -90.2% (active) | -88.1% (active) | -24.2% (active) | -82.4% (active) | -73.1% (active) | -72.1% (active) | -61.1% (active) | -74.7% (active) | -84.8% (active) | -89.6% (active) | -89% (active) | -84.9% (active) | –
O=S(=O)(c1ccccc1)N1CCCN(c2nc(-c3ccccc3)nc3nc(-c4ccccc4)oc23)CC1 | 107% | 109% | 104% | 110% | 105% | 98.5% | 102% | 116% | 119% | 110% | 105% | 108% | 115% | 111% | 105% | 104% | 109% | 109% | – | –
O=C1NC(=C(Cl)Cl)/C(=N/S(=O)(=O)NCCc2c[nH]c3ccccc23)N1 | 97.4% | 86% | 56.9% | 66.8% | 39% | 17.2% | 66.5% | 110% | 92.3% | 55% | 70% | 44.8% | 81.9% | 21.4% | 98.7% | 25.1% | 73.9% | 83.8% | 99.3% | –
O=C(CSc1nc2ccc([N+](=O)[O-])cc2[nH]1)Nc1ccc(Br)cc1 | 44.1% | 47.9% | 50.9% | 47.7% | -8.92% (active) | 20.9% | 48.3% | – | 62.2% | 26.9% | 40.9% | 67.7% | 85.5% | 65.5% | 56.5% | 70.5% | 37.7% | 50.1% | 44.5% | –
COC(=O)C1=C(C)NC(C)=C(C(=O)OCC(C)C)C1c1ccccc1[N+](=O)[O-] (centres undefined) | 58.4% | 93.1% | 79.1% | 49.5% | 47.3% | 25.4% | 59% | 91.1% | 50.6% | 18.2% | 86.1% | 55% | 70.2% | 66.6% | 56.9% | 65.6% | 81.6% | 51.1% | 65.4% | –
N=C(N)SCc1cccc2c(CSC(=N)N)cccc12 | 99.2% | 87.9% | 95.1% | 103% | 83.8% | 104% | 99.3% | 108% | 107% | 103% | 102% | 98.6% | 113% | 97.2% | 113% | 100% | 95.9% | 105% | 96.6% | –
CCOC(=O)c1cn2ncnc(Oc3ccc(NC(=O)NC4CC4)c(F)c3)c2c1C | 90.4% | 78.6% | 95.2% | 99.1% | 132% | 90.2% | 106% | 113% | 110% | 88.6% | 107% | 99.3% | 97.2% | 95% | 98.5% | 85% | 107% | 109% | – | 105
CCCCCSB(SCCCCC)c1ccccc1 | 99.9% | 102% | 90% | 112% | 105% | 88.3% | 103% | 106% | 108% | 112% | 101% | 105% | 109% | 98.2% | 105% | 106% | 94.4% | 102% | 92.4% | –
Cc1cc(C)cc(Nc2ccc([N+](=O)[O-])c(NCCN3CCOCC3)n2)c1 | 30.3% | – | 35.3% | 8.31% (active) | 67.7% | 13.3% | 8.13% (active) | -45.9% (active) | -1.87% (active) | 7.21% (active) | 60.5% | 31.2% | 58.4% | 25.1% | 15.7% | -11.3% (active) | 76.1% | 1.99% (active) | 23.7% | –
COc1cc(C(=O)c2c(N)ncn2-c2ccccc2)cc(OC)c1OC | 101% | – | 77.1% | 106% | 96.2% | 50.5% | 88.7% | 97.4% | 100% | 76.4% | 106% | 103% | 86.8% | 101% | 91% | 87% | 109% | 96.1% | 106% | 104
O=C1OCC2=C1C(c1cccc(C(F)(F)F)c1)c1cc3c(cc1N2CCO)OCO3 (centres undefined) | 29.5% | – | 33% | 13% | 51.4% | 16.1% | 28.5% | -2.39% (active) | 10.7% | 9.02% (active) | 63.9% | 44% | 1.92% (active) | 47.6% | -2.78% (active) | -3.02% (active) | 74.2% | 2.33% (active) | 28.9% | 42.4
